Drawing on PubChem BioAssay (Tox21), this text covers outcome, Potency and activity change, positive = activation for 24 compounds.

For assay [1], the target named is Thyrotropin receptor (Homo sapiens) (UniProt P16473). As to the kind of experiment: qHTS assay to identify small molecule agonists of the thyroid stimulating hormone receptor (TSHR) signaling pathway (AID 1224843). Note: nearly all actives have a fitted effect of over 45% in size. The gist of the method:
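Steps: seed 800 TSHR-HEK293 cells per well; add test compound and hold 30 min at ambient temperature; dispense cAMP-d2 then anti-cAMP cryptate; incubate 1 h at ambient; measure fluorescence intensity.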
A general note: In qHTS, concentration-response curves come from the screen itself.

Assay [2] can be described thus: qHTS assay to identify small molecule agonists of the hypoxia (HIF-1) signaling pathway - cell viability counter screen (AID 1224844). Note: nearly all actives have a fitted effect of over 50% in size. In short, it runs like this:
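Multiplexed with the HRE beta-lactamase assay, this viability read used CellTiter-Glo luminescence (30 min, RT) on HRE-bla ME-180 cells treated 17 hrs with compounds in 0.5% dialyzed FBS medium.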

Assay [3] is described as follows: qHTS assay to identify small molecule agonists of H2AX (AID 1224845; active = well fitted activation curve with a large enough effect in the signal ratio in the repeat runs, not every such curve was filed as active; the % refers to the signal ratio). In short, it runs like this:
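Wild-type CHO-K1 cells, plated overnight, exposed 3hr at 37C to 15 concentrations (0.76% DMSO final). Lysed, then HTRF anti-pH2AX (S139) cryptate and anti-H2AX-d2 antibodies, 24 hr room temperature; 665/620 nm emission read.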

The nature of assay [4]: qHTS assay to identify small molecule agonists of the hypoxia (HIF-1) signaling pathway (AID 1224846; active = well fitted activation curve with a large enough effect in the signal ratio in the repeat runs, not every such curve was filed as active; the % refers to the signal ratio). In short, it runs like this: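 Hypoxia-pathway activation was scored as increased beta-lactamase from an HRE-controlled reporter in ME-180 cells; plated at 2,000 cells per well with 0.5% dialyzed FBS, they were exposed 17 hrs to compounds and then given CCF4-AM.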
The nature of assay [5]: qHTS assay to identify small molecule agonists of H2AX - cell viability counter screen (AID 1224847). Note: top concentration of the series differs between compounds; nearly all actives have a fitted effect of over 30% in size. In short, it runs like this: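 Cytotoxicity counter screen in wild-type CHO-K1 cells: a 3 hr compound treatment at 37C across 15 concentrations, followed by CellTiter-Glo luminescence to gauge viable cells.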
A short description of assay [6]: qHTS assay to identify small molecule antagonists of the estrogen related receptor (ERR) signaling pathway from Tox21 library (AID 1224848; active = well fitted curve in the direction sought with a large enough effect in the repeat runs; an effect the other way counts as inactive or inconclusive; note: nearly all actives have a fitted effect of over 50% in size; note: potency is the fitted concentration of half-maximal effect). The gist of the method: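 Luminescent reporter read-out (ONE-Glo) from NTP's ERR cell line after 18 h treatment at 37 C with DMSO-dissolved Tox21 compounds; cells pre-plated 6 h beforehand at 2,000 per well.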
A short description of assay [7]: qHTS RealTime-Glo MT Cell Viability Assay in HepG2 cells - 24 hour (AID 1224867; active = well fitted curve in the direction sought with a large enough effect in the repeat runs; an effect the other way counts as inactive or inconclusive; note: nearly all actives have a fitted effect of over 50% in size). In short, it runs like this:
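Real-time, nonlytic viability: 600 HepG2 cells/well mixed with NanoLuc enzyme plus prosubstrate; 5 h settle, compound (DMSO) added by pintool; luminescence monitored over 40 h at 37 C.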

The nature of assay [8]: qHTS RealTime-Glo MT Cell Viability Assay in HEK293 cells - 32 hour (AID 1224868; active = well fitted curve in the direction sought with a large enough effect in the repeat runs; an effect the other way counts as inactive or inconclusive; note: nearly all actives have a fitted effect of over 50% in size; note: potency is the fitted concentration of half-maximal effect). The gist of the method:
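Cells + reagent dispensed (600 cells/well, HEK293) → 5 h at 37 C/5% CO2 → 23 nL compound in DMSO pinned → 40 h at 37 C → luminescence read at 0, 8, 16, 24, 32, 40 h.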

Assay [9] in a line: A CellTox Green Cytotoxicity Assay to monitor cytotoxicity in HEK293 cells - 0 hour (AID 1224869; active = well fitted curve in the direction sought with a large enough effect in the repeat runs; an effect the other way counts as inactive or inconclusive; note: nearly all actives have a fitted effect of over 50% in size; note: potency is the fitted concentration of half-maximal effect). The gist of the method:
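Seeding of HEK293 cells together with cytotoxicity dye preceded a 5 h incubation at 37 C/5% CO2. Test compounds in DMSO were then added and fluorescence monitored across 40 h.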

Assay [10] is described as follows: qHTS assay to identify small molecule agonists of the estrogen related receptor (ERR) signaling pathway from Tox21 library (AID 1224849). Note: nearly all actives have a fitted effect of over 15% in size. To be noted: ERR reporter cell line, ONE-Glo luciferase, 18 h; at 92.4 µM (top of the series) unless noted. The gist of the method:
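Six hours post-seeding at 37 C/5% CO2, ERR cells receive DMSO-solubilised compounds; after 18 h at 37 C, ONE-Glo reagent is applied and luminescence recorded.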

Unmarked numbers belong to inactive results. Records with an inconclusive call do not appear. Activity calls are given as the source filed them. Unless noted, calls come from the whole dose curve.
% is set by controls: 0 for no effect and ±100 for the full control effect.

Thyrotropin receptor (Homo sapiens), sequence (P16473 whole entry, looked up): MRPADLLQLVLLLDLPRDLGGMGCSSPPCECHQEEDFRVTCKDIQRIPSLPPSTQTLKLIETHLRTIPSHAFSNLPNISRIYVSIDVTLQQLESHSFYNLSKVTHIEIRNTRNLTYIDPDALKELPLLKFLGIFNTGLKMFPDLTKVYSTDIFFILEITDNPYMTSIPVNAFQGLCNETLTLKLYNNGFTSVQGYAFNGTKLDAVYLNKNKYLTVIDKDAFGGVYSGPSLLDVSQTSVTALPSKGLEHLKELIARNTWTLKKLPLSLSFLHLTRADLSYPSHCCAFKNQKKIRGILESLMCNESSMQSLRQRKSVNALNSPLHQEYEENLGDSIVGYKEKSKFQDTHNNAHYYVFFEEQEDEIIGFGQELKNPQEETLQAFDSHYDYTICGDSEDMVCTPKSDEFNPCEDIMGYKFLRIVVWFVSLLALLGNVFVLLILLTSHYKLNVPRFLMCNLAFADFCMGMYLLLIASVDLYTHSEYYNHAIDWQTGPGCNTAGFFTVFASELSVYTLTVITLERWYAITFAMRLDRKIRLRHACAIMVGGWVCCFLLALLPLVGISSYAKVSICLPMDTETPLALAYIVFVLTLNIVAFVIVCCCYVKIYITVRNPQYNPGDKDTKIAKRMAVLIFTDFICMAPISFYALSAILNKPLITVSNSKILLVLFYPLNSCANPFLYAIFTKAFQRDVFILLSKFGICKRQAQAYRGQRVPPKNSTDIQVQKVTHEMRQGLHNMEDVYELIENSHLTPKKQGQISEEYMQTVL

Take `COc1ccc2cc(C=O)ccc2c1`: the compound was called inactive in assay [1], in assay [3], in [4] and in [7]. Besides, the Potency entry in assay [2], in assay [5], in [6], in [8] and in assay [9] was “inactive” in each case.

With `N[C@@H](CS)C(=O)O`, the compound was called inactive in assay [1], in assay [3], in assay [4] and in [7]. Further, the Potency result in assay [2], in assay [5] and in assay [8] was “inactive” throughout.

On to `Nc1ncnc2c1ncn2Cc1c(F)cccc1Cl`, for which the call in [1], in assay [3], in assay [4] and in assay [7] was inactive. Besides, the Potency entry in assay [2], in assay [5], in assay [6] and in assay [8] was “inactive” throughout. The activity change, positive = activation in assay [10] is 0.331% [at 42.5 µM].

As to `C#CC(O)CCCCC` (stereo not given), the compound was classed as inactive in assay [1], in assay [3], in assay [4] and in assay [7]. For the same compound, the Potency result in assay [2], in [5] and in assay [8] was “inactive” each time.

On to `CCCCCCCCC=O`, for which the compound was called inactive in assay [1], in [3], in assay [4] and in [7]. For the same compound, the Potency result in assay [2], in assay [5], in [6] and in assay [8] was “inactive” throughout.

With `Cc1ccccc1Br`, the compound was called inactive in [1], in [3], in assay [4] and in assay [7]. The Potency result in assay [2], in [5], in assay [6], in [8] and in assay [9] was “inactive” in each case. Further, the activity change, positive = activation in [10] is -0.692%.

As to `O=C(O)C(O)[C@H](O)[C@@H](O)[C@H](O)[C@H](O)CO` (stereo not given in full), the outcome in assay [1], in [3], in [4] and in assay [7] was inactive. The Potency entry in [2], in assay [5] and in [9] was “inactive” each time. Also, in [10], the activity change, positive = activation was -30.1%.

For `CCC(=O)Nc1cccc(N)c1`, the compound was classed as inactive in assay [1], in assay [3], in assay [4] and in assay [7]. The Potency entry in assay [2], in [5], in assay [6] and in [8] was “inactive” throughout.

On to `Nc1ccn(C2CO[C@H](CO)O2)c(=O)n1` (stereo not given in full), for which the compound was called inactive in [1], in assay [3], in assay [4] and in [7]. Moreover, the Potency entry in assay [2], in assay [5], in assay [6] and in [8] was “inactive” throughout. Further, the Potency in [9] was 16.9 µM (active).

Consider `CCCCCCCCCCCCCCC`, for which the result in [1], in [3], in assay [4] and in assay [7] was inactive. In addition, the Potency result in assay [2], in assay [5], in [6] and in assay [8] was “inactive” each time. In addition, the activity change, positive = activation in [10] is 4.59%.

Take `CC12CCC(CC1=O)C2(C)C` (stereo not given): the call in assay [1], in assay [3], in assay [4] and in assay [7] was inactive. The Potency result in [2], in assay [5], in [6], in [8] and in assay [9] was “inactive” throughout.

Turning to `CCCC=O`, the compound was called inactive in [1], in assay [3], in assay [4] and in [7]. The Potency entry in assay [2], in [5], in [6] and in [8] was “inactive” throughout.

For the compound `CCn1c(=O)c2c(nc(/C=C/c3ccc(OC)c(OC)c3)n2C)n(CC)c1=O`, the call in assay [1], in assay [3], in [4] and in assay [7] was inactive. Further, the Potency entry in [2] and in [5] was “inactive” each time. The Potency is 21.1 µM (active) in [6] and 1.69 µM (active) in assay [8]. Moreover, in assay [10], the activity change, positive = activation was -35.7% [at 42.5 µM].

On to `O=Cc1ccccc1[N+](=O)[O-]`, for which the outcome in [1], in assay [3], in assay [4] and in assay [7] was inactive. Also, the Potency entry in [2], in [5], in assay [6], in assay [8] and in assay [9] was “inactive” each time. Besides, in assay [10], the activity change, positive = activation was 2.11%.

Consider `OCc1ccccn1`, for which the result in assay [1], in assay [3], in assay [4] and in [7] was inactive. In addition, the Potency entry in assay [2], in assay [5], in [6], in assay [8] and in assay [9] was “inactive” each time.

Regarding `CCC(=O)/C=C/c1ccc(OC)cc1`, the compound was called inactive in assay [1], in assay [3], in [4] and in assay [7]. Besides, the Potency entry in assay [2], in assay [5], in assay [6] and in assay [8] was “inactive” throughout.

Turning to `CN(C)C(=O)Nc1ccccc1`, the result in assay [1], in assay [3], in assay [4] and in assay [7] was inactive. Besides, the Potency result in assay [2], in [5], in assay [6], in assay [8] and in assay [9] was “inactive” each time.

In the case of `CC(C)[N+](C)(C)CC(O)COc1cccc2ccccc12` (stereo not given), the compound was classed as inactive in [1], in assay [3], in assay [4] and in assay [7]. In addition, the Potency result in assay [2], in [5] and in [8] was “inactive” each time.

Take `COC(=O)[C@H]1[C@H]2C[C@@H]3c4[nH]c5cc(OC)ccc5c4CCN3C[C@H]2C[C@@H](OC(=O)COc2ccc(OC)cc2)[C@@H]1OC`: the result in assay [1], in assay [3], in assay [4] and in [7] was inactive. In addition, the Potency entry in assay [2], in assay [5], in assay [6], in [8] and in assay [9] was “inactive” in each case.

For `CCCCCCC(=O)OCC`, the outcome in assay [1], in assay [3], in assay [4] and in assay [7] was inactive. In addition, the Potency result in [2], in assay [5], in assay [6], in assay [8] and in assay [9] was “inactive” each time. Further, in assay [10], the activity change, positive = activation was 6.4%.

Take `C=C(C)[C@@H]1CCC2=CC(=O)C[C@@H](C)[C@]2(C)C1`: the compound was classed as inactive in [1], in assay [3], in assay [4] and in [7]. In addition, the Potency result in assay [2], in assay [5], in assay [6], in [8] and in assay [9] was “inactive” throughout. For the same compound, in assay [10], the activity change, positive = activation is -3.73%.

Turning to `CC(=O)O[C@H](CC(=O)[O-])C[N+](C)(C)C`, the compound was classed as inactive in [1], in assay [3], in assay [4] and in assay [7]. Also, the Potency entry in assay [2], in [5], in assay [6] and in [8] was “inactive” in each case. Further, in assay [10], the activity change, positive = activation was -2.17%.

`CCO[Si](C)(OCC)OCC`: the compound was classed as inactive in assay [1], in assay [3], in [4] and in assay [7]. Moreover, the Potency result in [2], in [5], in assay [6], in assay [8] and in assay [9] was “inactive” throughout. For the same compound, the activity change, positive = activation in [10] was 4.4%.

As for `NC(=O)c1c(Cl)cccc1Cl`, the call in [1], in assay [3], in assay [4] and in [7] was inactive. Besides, the Potency result in [2], in [5], in assay [6], in assay [8] and in assay [9] was “inactive” each time.
